The results in this text go back to PubChem BioAssay (Tox21).

Results filed as inconclusive are left out. Active and inactive are the calls of the source. Unless noted, calls come from the whole dose curve; as a rule, active = well fitted curve in the direction sought with a large enough effect in the repeat runs; inconclusive = weak or mixed curves; inactive = no such curve, though single readings can be large; an effect the other way counts as inactive or inconclusive.

A short description of test [1]: qHTS assay to identify small molecule agonists of the RXR signaling pathway - cell viability counter screen (AID 1159529). Note: nearly all actives have a fitted effect of over 50% in size. The procedure, abridged:
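CellTiter-Glo luminescence gave viability in the wells also read for beta-lactamase. Cells (RXR-alpha-UAS-bla HEK 293T, 2% charcoal-stripped FBS medium) had 5 hr plating, then 16 hr compound exposure at 37 C; tetraoctyl ammonium bromide served as positive control.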

Test [2] is described as follows: qHTS assay to identify small molecule antagonists of the retinoid acid receptor (RAR) signaling pathway - cell viability counter screen (AID 1159551). Note: nearly all actives have a fitted effect of over 35% in size. In short, it runs like this:
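C3RL4 RARE-luciferase cells, 1,000/well, incubated overnight, then dosed with compound plus 1 uM retinol (final). After 6 hr at 37 C, viability read by CellTiter-Glo ATP luminescence following 30 min at room temperature.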
Background: Quantitative high-throughput screening tests each substance at several concentrations.

Test [3] can be described thus: qHTS assay to identify small molecule antagonists of the retinoic acid receptor (RAR) signaling pathway (AID 1159552; note: nearly all actives have a fitted effect of over 50% in size). The procedure, abridged:
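Luminescent RARE reporter read-out in C3RL4 cells: 6 hr co-treatment at 37 C of test compounds with retinol at 1 uM final. Cells plated overnight beforehand; luciferase reagent incubated 30 min at room temperature before reading.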

Test [4] is described as follows: qHTS assay to identify small molecule agonists of the retinoic acid receptor (RAR) signaling pathway (AID 1159553). Particulars: C3RL4 RARE luciferase reporter, agonist, 6 h; activation: at 73.3 µM (top of the series) unless noted. In short, it runs like this:
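C3RL4 RARE-luciferase cells were seeded at 1,000/well and grown overnight at 37 C, then exposed to compounds for 6 hr at 37 C, 5% CO2. Luciferase reagent was added and luminescence was read after 30 min at room temperature.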

The nature of test [5]: qHTS assay to identify small molecule antagonists of the estrogen related receptor (ERR) signaling pathway from Tox21 library - cell viability counter screen (AID 1224834). Note: nearly all actives have a fitted effect of over 30% in size. In short, it runs like this: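 ERR reporter cells, 2,000 per well, rested 6 h, then exposed to compound in DMSO for 17.5 hours at 37 C. Viability read as fluorescence after 30 min with CellTiter-Fluor.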

Test [6] has as its target Luciferin 4-monooxygenase (Photinus pyralis) (UniProt P08659). Kind of test: qHTS assay to identify small molecule inhibitors of firefly luciferase (AID 1224835). Note: nearly all actives have a fitted effect of over 25% in size. Note: potency is the fitted concentration of half-maximal effect. In short, it runs like this:
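Quantitative HTS format; KM concentrations of both substrates. Purified P. pyralis FLuc activity quantified from luminescence images.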

The nature of test [7]: qHTS assay to identify small molecule agonists of the constitutive androstane receptor (CAR) signaling pathway - cell viability counter screen (AID 1224836). Note: nearly all actives have a fitted effect of over 45% in size. The procedure, abridged:
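Cell viability multiplexed with the CAR agonist screen: CellTiter-Fluor fluorescence after 23 hr at 37 C. HepG2-CYP2B6-hCAR cells got compounds at 15 concentrations with PK11195 at 0.75 uM final.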

Test [8] in a line: qHTS assay to identify small molecule antagonists of the constitutive androstane receptor (CAR) signaling pathway - cell viability counter screen (AID 1224837). Note: nearly all actives have a fitted effect of over 45% in size. The procedure, abridged:
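HepG2 cells stably carrying hCAR and CYP2B6-2.2kb reporter, stimulated with 50 nM CITCO and compounds at 15 concentrations for 23 h at 37 C. Viability measured by CellTiter-Fluor fluorescence.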

The nature of test [9]: qHTS assay to identify small molecule antagonists of the estrogen related receptor signaling pathway with the pleiotropic PPARgamma coactivator (PGC) from Tox21 10K library - cell viability counter screen (AID 1224840; active = well fitted cell-killing curve with a large enough effect in the repeat runs, not every such curve was filed as active; note: nearly all actives have a fitted effect of over 40% in size). The procedure, abridged:
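PGC/ERR cells (2,000/well) plated 6 h, then compound-treated for 17.5 h at 37 C. Viability measured by CellTiter-Fluor fluorescence after 30 min at 37 C, multiplexed with the pathway assay.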

In test [10] the target is Thyrotropin receptor (Homo sapiens) (UniProt P16473). Kind of test: qHTS assay to identify small molecule agonists of the thyroid stimulating hormone receptor (TSHR) signaling pathway (AID 1224843; calls by dose curve; note: nearly all actives have a fitted effect of over 45% in size). In short, it runs like this:
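Cell line HEK293 with TSHR; density 800/well. Exposure 30 min RT. Readout HTRF cAMP (cAMP-d2/anti-cAMP-cryptate), 1 h RT before reading.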

Test [11] addresses Nuclear receptor subfamily 1 group I member 3 (Homo sapiens) (UniProt Q14994). Put plainly: qHTS assay to identify small molecule antagonists of the constitutive androstane receptor (CAR) signaling pathway (AID 1224838). Note: nearly all actives have a fitted effect of over 40% in size. In short, it runs like this:
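HepG2 cells stably carrying hCAR and a CYP2B6-2.2kb luciferase reporter, seeded 4 hrs before compound (15 concentrations). Stimulated with 50 nM CITCO for 24 hr at 37 C. ONE-Glo luminescence read after 30 min at room temperature.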

Test [12] shares this target. Put plainly: qHTS assay to identify small molecule agonists of the constitutive androstane receptor (CAR) signaling pathway (AID 1224839). Note: nearly all actives have a fitted effect of over 15% in size. In short, it runs like this: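 Luminescent ONE-Glo read-out after 24 hr, 37 C exposure of double-stable HepG2-CYP2B6-hCAR reporter cells to a 15-point compound series, in the presence of 0.75 uM PK11195 (final).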
A short description of test [13]: qHTS assay to identify small molecule antagonists of the estrogen related receptor signaling pathway with the pleiotropic PPARgamma coactivator (PGC) from Tox21 10K library (AID 1224841; call rule not given here; note: actives are mostly falling curves and most rising ones were filed inactive; nearly all actives have a fitted effect of over 50% in size). In short, it runs like this:
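PGC/ERR cell line, 2,000 cells/well, pre-incubated 6 hours at 37 C, then exposed to compounds for 18 hours at 37 C; luciferase read with One-Glo luminescence after 30 min at room temperature.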

Test [14] can be described thus: qHTS assay to identify small molecule agonists of the estrogen related receptor signaling pathway with the pleiotropic PPARgamma coactivator (PGC) from Tox21 10K library (AID 1224842). Note: nearly all actives have a fitted effect of over 15% in size. In short, it runs like this:
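PGC/ERR reporter cells (NTP line) were seeded 2,000 per well, rested 6 h at 37 C/5% CO2, then pin-dosed with compounds in DMSO for 18 h at 37 C; luciferase read by One-Glo luminescence after 30 min at room temperature.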

Test [15] in a line: qHTS assay to identify small molecule antagonists of the estrogen related receptor (ERR) signaling pathway - cell viability counter screen (AID 1224818). In short, it runs like this: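 ERR cells, 2,000 per well, compound added after 6 h and incubated 17.5 h at 37 C. Viability read by CellTiter-Fluor fluorescence after a further 30 min at 37 C.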
Test [16] can be described thus: qHTS assay to identify small molecule antagonists of the estrogen related receptor signaling pathway with the pleiotropic PPARgamma coactivator (PGC) cell viability counter screen (AID 1224822). The procedure, abridged: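 PGC/ERR cells rested 6 h, then compound-treated 17.5 h at 37 C. CellTiter-Fluor added for 30 min at 37 C, viability measured by fluorescence intensity.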

Chain of Luciferin 4-monooxygenase (Photinus pyralis) (P08659 whole entry, looked up): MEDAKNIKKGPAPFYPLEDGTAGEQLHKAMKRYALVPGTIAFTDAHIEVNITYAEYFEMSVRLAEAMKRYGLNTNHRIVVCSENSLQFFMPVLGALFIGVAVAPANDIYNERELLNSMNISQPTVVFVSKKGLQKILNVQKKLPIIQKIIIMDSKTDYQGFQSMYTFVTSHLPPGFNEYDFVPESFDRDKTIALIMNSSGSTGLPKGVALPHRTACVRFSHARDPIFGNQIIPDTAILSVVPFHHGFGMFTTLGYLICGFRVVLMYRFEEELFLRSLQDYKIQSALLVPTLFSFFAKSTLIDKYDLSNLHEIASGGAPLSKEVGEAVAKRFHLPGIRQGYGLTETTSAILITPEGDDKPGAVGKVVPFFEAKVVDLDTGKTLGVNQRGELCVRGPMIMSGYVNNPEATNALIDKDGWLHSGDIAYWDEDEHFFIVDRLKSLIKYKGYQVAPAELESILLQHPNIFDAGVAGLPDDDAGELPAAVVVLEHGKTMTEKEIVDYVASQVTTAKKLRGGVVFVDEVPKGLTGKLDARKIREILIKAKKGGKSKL
Chain of Thyrotropin receptor (Homo sapiens) (P16473 whole entry, looked up): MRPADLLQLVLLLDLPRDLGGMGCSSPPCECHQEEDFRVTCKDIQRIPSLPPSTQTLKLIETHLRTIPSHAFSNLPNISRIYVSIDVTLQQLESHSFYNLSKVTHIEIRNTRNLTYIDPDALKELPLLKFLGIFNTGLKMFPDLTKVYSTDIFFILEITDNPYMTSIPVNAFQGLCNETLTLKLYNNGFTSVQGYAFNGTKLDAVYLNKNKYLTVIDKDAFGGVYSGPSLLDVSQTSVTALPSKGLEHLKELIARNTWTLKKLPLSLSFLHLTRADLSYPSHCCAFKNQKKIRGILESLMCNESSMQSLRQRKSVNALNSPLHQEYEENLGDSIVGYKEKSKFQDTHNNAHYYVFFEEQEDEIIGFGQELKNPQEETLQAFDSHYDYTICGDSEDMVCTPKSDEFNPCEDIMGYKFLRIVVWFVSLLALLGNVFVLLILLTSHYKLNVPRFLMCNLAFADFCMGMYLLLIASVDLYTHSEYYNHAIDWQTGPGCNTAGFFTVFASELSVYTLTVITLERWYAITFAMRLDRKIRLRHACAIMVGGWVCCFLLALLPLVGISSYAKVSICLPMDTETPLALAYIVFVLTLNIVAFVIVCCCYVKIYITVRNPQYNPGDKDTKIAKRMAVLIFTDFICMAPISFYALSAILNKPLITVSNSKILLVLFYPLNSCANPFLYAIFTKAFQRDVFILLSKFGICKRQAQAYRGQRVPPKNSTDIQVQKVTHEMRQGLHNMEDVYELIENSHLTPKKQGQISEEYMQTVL
Chain of Nuclear receptor subfamily 1 group I member 3 (Homo sapiens) (Q14994 whole entry, looked up): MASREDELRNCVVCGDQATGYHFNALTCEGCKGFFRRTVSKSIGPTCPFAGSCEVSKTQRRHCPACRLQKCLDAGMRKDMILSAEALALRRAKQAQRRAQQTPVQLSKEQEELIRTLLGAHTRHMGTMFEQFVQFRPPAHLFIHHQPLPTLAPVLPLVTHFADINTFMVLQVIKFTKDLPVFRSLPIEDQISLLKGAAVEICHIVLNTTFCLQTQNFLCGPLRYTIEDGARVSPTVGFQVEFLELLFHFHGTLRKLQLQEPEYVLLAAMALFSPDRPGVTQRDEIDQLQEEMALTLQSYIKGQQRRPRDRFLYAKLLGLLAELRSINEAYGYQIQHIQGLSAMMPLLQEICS

Turning to `Cc1ccncc1`, the Potency entry in test [1], in test [2], in [3], in test [4], in test [5] and in [6] was “inactive” each time. For the same compound, the Potency result in test [7], in [8], in test [9] and in [10] was “inactive” throughout.

Take `CC(=O)OC(C)(C)C1CC=C(C)CC1` (centres undefined): the Potency result in [1], in test [3], in test [4], in [5], in [6] and in test [7] was “inactive” in each case. The Potency entry in test [8], in test [11], in [12], in test [9], in [13] and in test [14] was “inactive” in each case. The Potency result in [10] is “inactive”.

For the compound `CC1(C)[C@@H](O[C@H]2O[C@H](C(=O)O)[C@@H](O)[C@H](O)[C@H]2O[C@@H]2O[C@H](C(=O)O)[C@@H](O)[C@H](O)[C@H]2O)CC[C@]2(C)[C@H]3C(=O)C=C4[C@@H]5C[C@@](C)(C(=O)O)CC[C@]5(C)CC[C@@]4(C)[C@]3(C)CC[C@@H]12`, the Potency result in [1], in [2], in test [4], in test [5], in [6] and in test [7] was “inactive” throughout. The Potency result in [8], in test [11], in test [9] and in test [10] was “inactive” throughout.

Consider `CC(=O)C(C)C`, for which the Potency entry in [1], in test [2], in test [3], in test [4], in test [5] and in test [6] was “inactive” in each case. Besides, the Potency entry in test [7], in test [8] and in test [9] was “inactive” in each case.

With `Oc1ccc(Cc2ccccc2O)cc1`, the Potency result in [1], in test [2], in test [3], in test [4], in test [5] and in test [6] was “inactive” in each case. In addition, the Potency result in test [7], in test [8], in test [11], in test [9] and in test [10] was “inactive” in each case.

Turning to `O=C(O)Cc1c[nH]c2ccccc12`, the Potency result in [1], in [2], in [5], in [6], in [7] and in test [8] was “inactive” throughout. Further, the Potency entry in [11], in test [12], in [9], in [13], in test [14] and in test [10] was “inactive” throughout.

As for `CC(C)(C)NC[C@H](O)COc1nsnc1N1CCOCC1`, the Potency result in test [1], in test [2], in test [5], in [6], in test [7] and in [8] was “inactive” each time. Also, the Potency result in test [11], in [12] and in test [9] was “inactive” each time.

As to `Cc1ccccc1C=O`, the Potency entry in test [1], in test [2], in test [5], in test [6], in [7] and in test [8] was “inactive” each time. Besides, the Potency entry in test [11], in test [12], in test [9] and in test [10] was “inactive” throughout.

Regarding `CCOC(=O)CC(=O)OCC`, the Potency entry in test [1], in test [2], in test [3], in test [4], in test [5] and in test [6] was “inactive” throughout. The Potency entry in [7], in test [8], in [9] and in test [10] was “inactive” throughout.

For `C=C1C[C@]23C[C@@]1(O)CC[C@H]2[C@@]12C=C[C@H](O)[C@@](C)(C(=O)O1)[C@H]2[C@@H]3C(=O)O`, the Potency entry in test [1], in test [2], in test [3], in [4], in [5] and in test [6] was “inactive” in each case. Besides, the Potency result in test [9], in test [13], in test [14] and in test [10] was “inactive” in each case.

Turning to `CC(C=O)Cc1ccc(C(C)(C)C)cc1` (centres undefined), the Potency result in test [1], in [2], in test [3], in [4], in test [5] and in test [7] was “inactive” each time. The Potency entry in [8], in test [11], in test [12], in [9], in [13] and in test [14] was “inactive” in each case. Moreover, in test [10], the Potency entry was “inactive”.

As to `Cc1ncc(CO)c(CO)c1O`, the Potency result in test [1], in [2], in [5], in test [6], in test [7] and in test [8] was “inactive” in each case. Besides, the Potency entry in test [9] and in test [10] was “inactive” each time.

In the case of `CCCN(CCC)C(=O)SCC`, the Potency result in [1], in test [2], in test [5], in test [6], in test [7] and in [8] was “inactive” in each case. Besides, the Potency entry in test [11], in test [12], in [9] and in test [10] was “inactive” in each case.

For `CCn1cc(C(=O)O)c(=O)c2cc3c(cc21)OCO3`, the Potency entry in [1], in [2], in test [16], in [5], in test [6] and in test [7] was “inactive” each time. The Potency result in test [8], in test [9] and in test [10] was “inactive” each time. Moreover, the compound was called inactive in test [15].

With `OCCOCCOCCOCCOCCO`, the Potency entry in [1], in test [2], in [3], in test [4], in test [5] and in test [7] was “inactive” in each case. For the same compound, the Potency entry in [8], in test [9], in [13], in test [14] and in test [10] was “inactive” in each case.

As to `CCCCCCCCCCCCCC(=O)O`, the Potency result in [1], in test [2], in test [5], in [7], in [8] and in [11] was “inactive” in each case. Moreover, the Potency entry in test [12], in test [9], in [13], in test [14] and in [10] was “inactive” each time. In [6], the Potency is 50.1 µM (active).

`Nc1cccc(C(F)(F)F)c1`: the Potency result in test [1], in [2], in [3], in test [4], in [5] and in [6] was “inactive” in each case. The Potency result in [7], in test [8], in [9], in [13], in [14] and in [10] was “inactive” in each case.

As to `O=[N+]([O-])c1ccccc1C(F)(F)F`, the Potency entry in [1], in [3], in test [4], in test [5], in test [6] and in [7] was “inactive” throughout. Also, the Potency entry in [8], in [11], in test [12], in test [9], in test [13] and in test [14] was “inactive” each time. For the same compound, the Potency entry in test [10] was “inactive”.

On to `CC(=O)Nc1ccc(CC(=O)O)cc1`, for which the Potency result in [1], in test [5], in test [6], in test [7], in test [8] and in [11] was “inactive” in each case. The Potency result in test [12], in [9], in test [13], in [14] and in [10] was “inactive” in each case.
